An excerpt weighted towards active compounds, which were near 2% of everything screened.
HER2 expr 66K – inhibitors of Her2 protein expression, primary screen, SKBR-3 cells, AlphaScreen, 66K library. HER2 level % of control, % at 10 µM. actives 0.69% (n = 65,000). SKBR-3 HER2 protein level, 18-24 h; hits give low values. Receptor tyrosine-protein kinase erbB-2 (Homo sapiens), P04626. AID 645, 2007;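 active means HER2 level under 5% of the carrier-only control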;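 further: 100% = DMSO carrier and 0% = 500 nM PU-H71 HSP90 inhibitor; lower value means stronger loss of Her2 protein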
SK-BR-3 tox 24h – SK-BR-3 proliferation inhibitors, primary screen, cell-based, human, 24 h; SK-BR-3 viability, CellTiter-Glo ATP luminescence; hits give low values; viability, % at 10 µM; actives 0.47% (n = 41,000); AID 847, 2007;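 active means viability at or below the median of all test compounds minus 3 SD, in both replicates if run twice, cut at about 45% in these data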;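 further: 100% = median untreated cell wells and 0% = median positive control drug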
Jurkat tox 60K – cytotoxicity toward Jurkat T cells, primary screen, cytotoxicity control, cell-based, Jurkat E6.1, 60K MLSMR library. Jurkat E6.1 viability, ATP luminescence, 48 h. inhibition, % at 4 µM. actives 1.2% (n = 56,000);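 active means inhibition above the mean inhibition of all tested compounds plus 3 SD, cut at about 28% in these data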
* hit, by the source's call; . = not tested or not shown.

SMILES	HER2 expr 66K	SK-BR-3 tox 24h	Jurkat tox 60K
COc1ccccc1N1CCN(c2nc(C)nc3c2oc2ccccc23)CC1	27	94	77*
Cc1sc2nc(C3CC3)nc(NCCNS(C)(=O)=O)c2c1C	84	73	1
Cc1ccc2[nH]c(C(=O)O)c(-c3ccccc3)c2c1	79	99	6
Cc1cnc(C(=O)Nc2ccccc2-c2ccc(C)o2)cn1	127	.	.
CCc1ccc(Nc2cc(=O)n(C3CCCCC3)c(=O)[nH]2)cc1	83	107	0
Cc1ccc2[nH]c(-c3ccccc3)cc(=O)c2c1	64	.	98*
O=C(NCc1ccco1)c1noc2c1CCCCC2	94	93	-4
O=C(NCC1CCCO1)c1ccc(C(=O)NCC2CCCO2)cc1 (configuration not stated)	109	103	-7
Cc1ccc(-c2ccc(/C=N/c3ncn[nH]3)o2)cc1Cl	12	35*	.
CCOC(=O)N1CCN(c2nnnn2-c2ccccc2)CC1	-26*	101	1
CCC(=O)Nc1nc2ccccc2n1Cc1ccccc1	82	86	3
Cc1ccnc(NC(=O)CCC(=O)N(CC(=O)NC2CCCCC2)Cc2ccc3c(c2)OCO3)c1	121	77	7
CNC(=O)c1nnn(Cc2ccccc2)c1NC(=O)C(F)(F)F	92	91	-2
CCOC(=O)c1c(C)c(C(=O)NCCOC)c(C)n1CC	107	.	18
COc1ccc2oc(C(=O)C3CC3)c(NC(=O)CCCN3C(=O)c4ccccc4C3=O)c2c1	72	.	9
COc1ccc(C(=O)N2CCN(c3nnnn3-c3ccccc3)CC2)cc1OC	106	94	2
Cn1cnnc1SCC(=O)c1c[nH]c2ccccc12	75	.	1
c1ccc(-c2nnc(-c3ccccn3)nn2)nc1	55	100	.
Cc1cc(C)c2cc(CN(CCN3CCCC3)C(=O)Nc3ccc(F)cc3)c(=O)[nH]c2c1	81	.	5
N#Cc1c(NC(=O)CCC(=O)O)sc2c1CCCC2	116	90	.
Cc1ccc(OCCN2CCN(C(=O)CCC(=O)Nc3nnc(C)s3)CC2)cc1	113	107	13
COCCCNC(=O)c1ccccc1NS(=O)(=O)c1ccc(C)cc1	68	73	4
CC(O)CCc1nc2ccc(C(=O)O)cc2[nH]1 (configuration not stated)	-19*	96	7
c1ccc(CNc2ncnc3c2cnn3-c2ccccc2)cc1	81	115	85*
CCOC(=O)c1c(C)oc2c1c1c(c3ccccc32)OCN(Cc2cccnc2)C1	55	56	3
SMILES	HER2 expr 66K	SK-BR-3 tox 24h	Jurkat tox 60K
CCOc1ccc(S(=O)(=O)N2CCN(c3ccc(OC)cc3)CC2)c2cccnc12	140	77	6
O=C(Cn1cnc2c(cnn2-c2ccc(Cl)cc2)c1=O)NCC1CCCO1 (configuration not stated)	123	.	0
O=C(Nc1nc(-c2ccccn2)cs1)c1ccc(S(=O)(=O)N2CCCCC2)cc1	66	83	54*
Cc1noc(C)c1CSc1nc2ccccc2c(=O)n1-c1ccccc1	70	.	89*
Cn1c(=O)[nH]c(=O)c2c1nc(CN1CCN(c3cccc(Cl)c3)CC1)n2CCCc1ccccc1	65	.	-10
CCN(CC)c1ccc2cc(-c3nc4ccccc4n3C)c(=O)oc2c1	62	.	99*
CCCOCCOC(=O)c1[nH]c2c(c1C)C(=O)CC(c1cc(OC)ccc1OC)C2 (configuration not stated)	36	.	22
Cc1nc(C)c(-c2csc(NCc3ccco3)n2)s1	130	.	-1
CCCCN(CC)S(=O)(=O)c1ccc(C(=O)Nc2nnc(-c3cccs3)o2)cc1	64	75	101*
CCOc1ccc(-c2cc(CCCC(=O)Nc3cc(OC)ccc3OC)no2)cc1	115	.	.
O=S(=O)(c1ccc2c(c1)C(=NO)c1cc(S(=O)(=O)N3CCCCC3)ccc1-2)N1CCCCC1	-22*	3.5*	0
O=c1cnn(-c2ccccc2)c(-c2ccccc2)c1	93	106	.
Cc1ccc(Cl)cc1N1CCN(Cc2nc3c(c(=O)[nH]c(=O)n3C)n2Cc2ccccc2F)CC1	3.2*	.	6
CCOC(=O)c1c(C)c(C(=O)Nc2ccc(N(C)C)cc2)c(C)n1CC	77	.	59*
CCOc1ccc(C2/C(=C(\O)c3ccc(OC)c(OC)c3)C(=O)C(=O)N2c2cc(C)on2)cc1OC (configuration not stated)	86	97	2
CCOc1ccccc1C(=O)Nc1nccs1	102	139	1
c1ccc(-c2nc(N3CCCCCC3)c3ccccc3n2)nc1	43	195	72*
CCOC(=O)COc1cccc2c(=O)n(CC(=O)NCc3ccc4c(c3)OCO4)ccc12	93	.	51*
CN=CC1=C(O)c2ccccc2C1=O	85	109	2
CCOc1ncccc1C(=O)OCc1cc(=O)n2c(n1)sc1ccccc12	98	.	-4
COc1ccccc1N1CCN(C(=O)C2CC=CCC2C(=O)O)CC1 (configuration not stated)	93	88	-2
CN(Cc1nc2ccccc2c(=O)[nH]1)CC(O)COCc1ccco1 (configuration not stated)	78	.	0
COc1ccccc1C(CC(=O)Nc1nccs1)c1ccco1 (configuration not stated)	-17*	90	.
CC(C)N(C(=O)CSc1nnc(NC(=O)C2CCC2)s1)C(C)C	115	42*	4
COc1ccccc1C(=O)N1CCN(c2cccc(C(F)(F)F)c2)CC1	77	.	82*
SMILES	HER2 expr 66K	SK-BR-3 tox 24h	Jurkat tox 60K
Cc1ccc2nc(NCc3ccco3)c(C=NCc3ccco3)c(=O)n2c1	122	.	4
COC(=O)CSc1nnc(-c2ccc(S(=O)(=O)N3CCCCC3)cc2)o1	62	59	2
CCN(C)c1ccc(/C=N\n2nnnc2N)cc1	61	139	82*
CCOC(=O)C1Cc2c([nH]c3ccccc23)C(C)N1 (configuration not stated)	60	97	.
O=c1c2ccccc2nc2n1CCN2Cc1ccc(Cl)cc1	80	.	25
CCC(=O)Nc1cc(C)c(NC(=O)c2ccccc2OC)cn1	109	94	2
CCOc1ccc(-c2nc(-c3ccccc3C)no2)cc1	73	92	0
CCOC(=O)CSc1nnc(-c2ccc(NS(=O)(=O)c3ccc(C)cc3)cc2)o1	-1.4*	.	5
CC(=O)Oc1c(Cl)c(N2CCOCC2)c(OC(C)=O)c2ccccc12	78	92	1
COc1ccccc1N=c1scc(-c2ccc3c(c2)NC(=O)CO3)n1CC1CCCO1 (configuration not stated)	98	.	6
Fc1ccc(CNc2ncnc3c2cnn3-c2ccccc2)cc1	58	86	11
O=C(CCNS(=O)(=O)c1cccs1)N1CCc2ccccc2C1	77	91	3
CCn1c(Oc2ccc(Oc3ncc(Cl)cc3Cl)cc2)nc2c1c(=O)n(C)c(=O)n2C	123	57	-2
CCOC(=O)Cc1cn2c(=O)cc(CSCC(=O)Nc3ccc(C)c(C)c3)nc2s1	100	.	-6
COc1ccc(S(=O)(=O)Nc2ccc(O)c3ccccc23)cc1	3.4*	.	19

Compound activity: PubChem, several laboratories
